Experimental findings from PubChem BioAssay AID488922 (Johns Hopkins Ion Channel Center, 2010) are described below.

The campaign covered roughly 310,000 compounds. About 3,800 (1.2%) were called active. The sample holds actives, similar compounds and a random draw of the others, so the mix is not that of the screen.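 How the source made its calls: active means ratio B-score over 3 SD below the library mean, with starting fluorescence within 5 SD of its mean; inactive means the rest, inconclusive results apart.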

The target of the assay is Potassium channel subfamily K member 9 (Homo sapiens) (UniProt Q9NPC2). As to the kind of experiment: KCNK9 potassium channel inhibitors, primary screen, HEK293 cells, thallium flux (AID 488922).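 On B-score: negative B-score means less thallium flux so channel inhibition.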 As to conditions: HEK293 KCNK9, FluxOR thallium flux fluorescence, at 10 µM; active compounds read low.
Sequence of Potassium channel subfamily K member 9 (Homo sapiens) (Q9NPC2 whole entry, looked up): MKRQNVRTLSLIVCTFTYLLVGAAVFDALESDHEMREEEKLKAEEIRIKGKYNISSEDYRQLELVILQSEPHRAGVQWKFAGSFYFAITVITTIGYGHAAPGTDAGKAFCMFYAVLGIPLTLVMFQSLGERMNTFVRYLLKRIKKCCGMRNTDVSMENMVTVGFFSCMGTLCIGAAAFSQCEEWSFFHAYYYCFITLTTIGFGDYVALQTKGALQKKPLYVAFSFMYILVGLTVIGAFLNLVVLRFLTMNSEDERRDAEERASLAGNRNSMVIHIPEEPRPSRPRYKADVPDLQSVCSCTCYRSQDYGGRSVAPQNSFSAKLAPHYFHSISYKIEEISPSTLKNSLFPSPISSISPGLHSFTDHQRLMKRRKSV
On to `C=C(C)CSc1nc(N)c2c3c(sc2n1)CCC3`, for which the B-score result was “inactive”. `C/C=N/NC(=O)CCCC(=O)N/N=C/C`: the B-score entry was “inactive”. In the case of `Brc1ccc(C2CC(c3ccccc3)=Nc3ccccc3N2)cc1` (centres undefined), the B-score is -9.6 (active).

On to `Cc1n[nH]c(=O)c2c1nnn2Cc1ccc(F)cc1`, for which the B-score entry is “inactive”. In the case of `Fc1ccc(Cn2nnnc2C(c2cccs2)N2CCCCCC2)cc1` (centres undefined) it was -13.1 (active).

In the case of `COC(=O)COc1ccc2c(=O)c(Oc3ccccc3Br)coc2c1`, the B-score result was “inactive”. As to `CC(C)(C)n1nnnc1C(c1ccc(Cl)cc1)N1CCSCC1` (centres undefined), the B-score result was “inactive”.

As for `CCCCCCCCCCOC(=O)Cn1c(COc2ccc(C)cc2)[n+](C)c2ccccc21`, the B-score was -11.4 (active). `CCN(CC)C(=O)CN(c1cccc([N+](=O)[O-])c1)S(=O)(=O)c1ccccc1`: the B-score entry was “inactive”.

Regarding `O=C(CCC1CCCC1)N=C1SC2CS(=O)(=O)CC2N1Cc1ccccc1` (centres undefined), the B-score result was “inactive”. For `Oc1ccc(/C=N/Nc2nc(-c3ccccc3F)nc3ccccc23)c(O)c1`, the B-score is -10.4 (active). For the compound `Cc1ccc(C2Nc3ccccc3C(=O)N2CCN2CCNC2=O)cc1` (centres undefined), the B-score entry was “inactive”. With `Cn1nc(-c2ccc(Cl)cc2)c2cc(C(=O)NCc3ccco3)sc21`, the B-score entry is “inactive”.

With `O=c1[nH]c(CSc2ncc(-c3ccc(F)cc3)n2Cc2ccco2)nc2ccccc12`, the B-score entry was “inactive”. On to `Cc1c(C(C)(C)O)[nH]c2ccc(C#N)cc12`, for which the B-score entry was “inactive”.

On to `COc1cc(C(=O)NCc2cc3cc(Cl)ccc3n2C)cc(OC)c1OC`, for which the B-score result is “inactive”. For `FC(F)(F)c1ccc2c3n(nc2c1)CCN=C3c1ccc(Cl)cc1`, the B-score result is “inactive”.

Take `CCc1ccc(C(CNc2nc(C(F)(F)F)nc3ccccc23)N(C)C)cc1` (centres undefined): the B-score result is “inactive”.

Take `COc1ccc(NCCc2ccccn2)cc1`: the B-score entry was “inactive”. Consider `COc1ccc(CNc2ncnc3ccccc23)cc1`, for which the B-score result is “inactive”.

For `Cc1ccc(C)c(NC(=O)CSc2nnc(Cc3cccn3C)n2-c2ccc(F)cc2)c1`, the B-score result is “inactive”.

In the case of `COc1ccc(-c2n[nH]c(C)c2-c2ccccc2OC)c(O)c1`, the B-score result is “inactive”.

`CC(=O)N(C1=C(Cl)C(=O)c2ccccc2C1=O)c1ccc(C(=O)O)cc1`: the B-score was -6.74 (active). As for `COC(=O)c1ccccc1Sc1c(/C=N/OCc2ccc(Cl)cc2)c(C(F)(F)F)nn1C`, the B-score entry was “inactive”.

Turning to `CCC(C)(C)n1nnnc1C(c1ccccc1OC)N1CCSCC1` (centres undefined), the B-score was -7.08 (active).

Turning to `COc1cccc2cc(C(C)N(CCCN3CCOCC3)C(=O)Nc3ccc(Cl)cc3)oc12` (centres undefined), the B-score is -9.66 (active). Take `O=C(Nn1c(-c2ccc(Cl)cc2)nc2ccccc2c1=O)c1cccnc1Cl`: the B-score result is “inactive”. In the case of `O=C(NCc1ccncc1)c1ccc(NS(=O)(=O)c2cccc([N+](=O)[O-])c2)cc1` it was “inactive”.

Consider `COc1ccc(-n2ncc3c2CC(C)(C)CC3NC(=O)CCc2c(C)noc2C)cc1` (centres undefined), for which the B-score entry was “inactive”. As to `COc1ccc(NC(=O)CN(C)CC(=O)Nc2cccc(C(F)(F)F)c2)cc1`, the B-score is -11.5 (active). In the case of `O=C(Nc1ccc(O)cc1)c1ccc(NC(=O)c2ccco2)cc1` it was “inactive”; in that of `CC1=NN(C(=O)Cc2ccc(C)cc2)C(O)(c2cccnc2)C1` (centres undefined), “inactive”; in that of `O=C1CCCC(O)=C1N=Nc1ccc2ncsc2c1`, “inactive”. As to `Cn1nc(-c2ccccc2)c(-c2nc(-c3ccc(Cl)cc3)no2)c1Cl`, the B-score is -7.35 (active).

Regarding `CCOc1ccc(C(=O)CCN2CCOCC2)cc1`, the B-score entry is “inactive”.

Turning to `COc1ccc(-c2[nH]ncc2/C=N/NC(=O)c2cc(Br)ccc2O)c(OC)c1`, the B-score entry is “inactive”. Consider `COc1cccc(CNc2nc(C(F)(F)F)nc3ccccc23)c1`, for which the B-score is -8.03 (active). Consider `Cn1nc(-c2ccccc2)c(CO)c1Sc1ccccc1`, for which the B-score result was “inactive”. As for `CC(C)OCCCNC(=O)c1ccc(C2SCC(=O)N2Cc2ccco2)cc1` (centres undefined), the B-score entry is “inactive”. `O=C(c1ccc(F)cc1)N1CCC(C(=O)N2CCN(S(=O)(=O)c3ccccc3Br)CC2)CC1`: the B-score result was “inactive”. On to `CC1(c2ccccc2)CC(C)(C)N(C(=O)c2cc([N+](=O)[O-])cc([N+](=O)[O-])c2)c2ccccc21` (centres undefined), for which the B-score result was “inactive”. Turning to `O=C(/C=C/c1cccc(C(F)(F)F)c1)N1CCN(c2ccccn2)CC1`, the B-score entry was “inactive”. The same measure for `O=C(CSc1nnc(-c2cccnc2)n1Cc1ccco1)c1ccc(Cl)c(Cl)c1`: “inactive”. The same measure for `CCC(C)NC(=O)c1nn(C)c(=O)c2ccccc12` (centres undefined): “inactive”; for `CC(C)(C)Oc1ncc(Br)c(OC(C)(C)C)n1`: “inactive”. Regarding `CCCC1NC(=S)NC(C)=C1C(C)=O` (centres undefined), the B-score result is “inactive”. As to `Cc1ccc(C(=O)OCC(=O)N2CC(C)CC(C)C2)cc1S(=O)(=O)N1CCCCC1` (centres undefined), the B-score result was “inactive”.

With `Cc1c(C(=O)N2CCCc3ccccc32)oc2ccccc12`, the B-score result was “inactive”.

Turning to `CN(C)c1ccc(C(CNC(=O)c2ccc(F)cc2)c2c[nH]c3ccccc23)cc1` (centres undefined), the B-score is -13 (active). Take `Cc1cc(Cl)ccc1C(=O)C1CCCN(C(=O)CCN2CCCO2)C1` (centres undefined): the B-score entry is “inactive”. Turning to `CC(=O)N1Cc2ccccc2CC1C(=O)O` (centres undefined), the B-score entry is “inactive”. For `Cc1scc(C(=O)NNC(=S)NCc2ccccc2)c1C`, the B-score entry is “inactive”.

Take `Cc1ccc(NS(=O)(=O)c2ccc(-c3coc(C)n3)cc2)c(C)c1`: the B-score result was “inactive”.

Regarding `CCN(CC)C(=O)CC1(c2ccccc2OC)CCOC(C(C)C)C1` (centres undefined), the B-score was -8.7 (active).

Regarding `Cc1ccc(C(=O)N(CC(=O)NC2CCCC2)c2ccc(F)cc2)s1`, the B-score result was “inactive”. With `O=C1c2ccccc2C(=O)C1c1ccccc1F`, the B-score result is “inactive”. As to `O=C(Nc1ccc(S(=O)(=O)Nc2ccccn2)cc1)c1ccccc1`, the B-score entry was “inactive”.

With `O=S(=O)(NC1CCCCC1N1CCCCC1)c1ccc(Cl)cc1` (centres undefined), the B-score entry was “inactive”. As to `CC(=O)Nc1ccc(OCCC[n+]2cccc(C(=O)[O-])c2)cc1`, the B-score entry is “inactive”.

Regarding `CCc1nc(SCC(=O)NNC(=O)c2ccc(C)cc2)c2ccccc2n1`, the B-score entry was “inactive”. On to `O=C(OCCN1CCOCC1)C1(c2ccccc2)CCCCC1`, for which the B-score entry was “inactive”. The same measure for `CCOC(=O)c1c(NC(=O)CNC2CCCc3ccccc32)sc(C(N)=O)c1C` (centres undefined): “inactive”; for `O=C(COC(=O)c1ncc(Cl)c(Cl)c1Cl)NC1CCS(=O)(=O)C1` (centres undefined): “inactive”. Regarding `COc1ccc(C(=O)Nc2ccccc2C(=O)N/N=C/c2ccc(O)c(OC)c2)cc1`, the B-score is -10.2 (active). In the case of `Cc1ccc(S(=O)(=O)N2CCN(C(=O)c3ccc(-n4cncn4)c([N+](=O)[O-])c3)CC2)cc1` it was “inactive”. `CCC(C)C(=O)Nc1ccccc1N1CCN(c2ccc(F)cc2)CC1` (centres undefined): the B-score entry is “inactive”. In the case of `Cc1csc(=Nc2ccccc2)n1CCO` it was “inactive”; in that of `COc1ccc(C(=O)Nc2ccccc2C(=O)N/N=C/c2ccccc2OC)cc1`, -13.5 (active); in that of `Cc1ccc(C(=O)Cc2nnc(C)s2)cc1`, “inactive”.
